Reference: ChEMBL document CHEMBL3433997, “St. Jude Leishmania screening dataset” (2016)

What was measured:
Type in all cases: functional
[1] = target: Solute carrier family 2, facilitated glucose transporter member 1 (Homo sapiens) (UniProt P11166); test: ST_JUDE_LEISH: Cytotoxicity at 2uM final concentration against transgenic Leishmania Mexicana promastigotes LmGLUT1 that are glucose transport deficient and complemented with the human glucose transporter GLUT1. Activity is measured by DNA content using SYBR green in vitro
[2] = target: Hexose transporter 1 (Plasmodium falciparum) (UniProt O97467); test: ST_JUDE_LEISH: Cytotoxicity at 2uM final concentration against transgenic Leishmania Mexicana promastigotes LmPfHT that are glucose transport deficient and complemented with the Plasmodium falciparum hexose transporter. Activity is measured by DNA content using SYBR green in vitro
[3] = target: Glucose transporter (Leishmania mexicana) (UniProt O61059); test: ST_JUDE_LEISH: Cytotoxicity at 2uM final concentration against transgenic Leishmania Mexicana promastigotes LmGT2 that are glucose transport deficient and complemented with the L. Mexicana glucose transporter 2. Activity is measured by DNA content using SYBR green in vitro

Chain of Solute carrier family 2, facilitated glucose transporter member 1 (Homo sapiens) (P11166 whole entry): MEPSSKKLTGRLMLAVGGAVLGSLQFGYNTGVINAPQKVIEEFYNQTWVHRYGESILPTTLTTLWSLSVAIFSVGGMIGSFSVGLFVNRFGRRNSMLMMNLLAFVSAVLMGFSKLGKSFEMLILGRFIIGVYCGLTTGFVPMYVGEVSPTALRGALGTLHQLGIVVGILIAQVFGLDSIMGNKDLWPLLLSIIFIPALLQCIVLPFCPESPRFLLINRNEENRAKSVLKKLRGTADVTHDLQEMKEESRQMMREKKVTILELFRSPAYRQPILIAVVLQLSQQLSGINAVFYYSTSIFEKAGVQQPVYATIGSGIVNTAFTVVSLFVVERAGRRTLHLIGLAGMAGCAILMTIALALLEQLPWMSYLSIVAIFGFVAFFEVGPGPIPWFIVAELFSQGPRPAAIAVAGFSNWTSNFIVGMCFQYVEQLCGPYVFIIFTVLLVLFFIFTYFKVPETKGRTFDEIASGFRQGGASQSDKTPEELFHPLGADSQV

Structure (SMILES)	inhibition [1] [%]	inhibition [2] [%]	inhibition [3] [%]
CC(C)=CC1C(C(=O)n2c(=N)[nH]c3ccccc32)C1(C)C (stereo not given)	9.13	7.8	5.36
CN(C)c1ccc(-c2ccc(C(=O)NC3CCN(Cc4ccccc4)CC3)s2)cc1	1.65	0.56	1.83
Cc1nc(Cl)c2c(-c3ccccc3)csc2n1	0.55	-0.74	-0.21
Nc1nc(F)nc2nc[nH]c12	29.6	29.2	22
CCCCC(=O)Nc1cc(=O)[nH]c2nc(-c3ccc(Cl)cc3)nn12	-1.02	3.54	-0.39
COc1ccc2nccc([C@@H](O)CN3CCC(NC(=O)/C=C/c4cc([N+](=O)[O-])ccc4OC)CC3)c2c1	1.12	0.92	0.53
O=C(Nc1cc(C(F)(F)F)ccc1Cl)c1ccc(Cn2cc(Br)cn2)cc1	1.23	0.15	-9.62
CCCCCNc1nc2nc(N)nc(N)c2nc1-c1ccccc1	7.52	9.23	0.23
CCN(CC)S(=O)(=O)c1ccc(C(C)NC(=O)c2ccccc2COc2ccccc2)cc1 (stereo not given)	6.67	5.1	5.03
Cc1noc(C)c1-c1cccc(CNCc2ccc(-c3cccc(-c4nc5cccc(C)c5[nH]4)c3)cc2)c1	0.9	-2.28	-4.14
CC(C)NCc1cccc(-c2ccc(-c3nc4ccccc4[nH]3)cc2)c1	3.1	2.97	0.41
COc1ccc2c(c1)CCCC2C(C)NCC(O)c1cccc(C(F)(F)F)c1 (stereo not given)	8.86	5.98	6.3
c1ccc(-c2ccc(CNCCCNc3nc4ccccc4[nH]3)cc2)cc1	4.26	9.56	6.92
COc1ccc2nccc([C@@H](O)CN3CCC(NCc4cc5ccccc5cn4)CC3)c2n1	12.2	17.3	7.09
CCCCNC(=N)c1ccc(OCCCCCOc2ccc(C(=N)NCCCC)cc2)cc1	5.34	2.05	-0.11
O=C(Nc1ccc(-c2cncc(NCCCN3CCCC3)c2)cc1)c1ccccc1	1.36	1.48	1.55
COc1ccc(CNc2ncc(-c3ccsc3)c(-c3nccs3)n2)cc1OC	0.9	0.94	2.07
Cc1c(-c2cccc(Br)c2)[nH]c2nc(N)nc(N)c12	1.29	2.55	0.97

Structure (SMILES)	inhibition [1] [%]	inhibition [2] [%]	inhibition [3] [%]
COc1ccc2nc(C)cc(Nc3ccc(Cl)c(Cl)c3)c2c1	7.6	14.2	17.3
Fc1cc(Cl)ccc1Nc1ccnc2cc(-c3ccc(CN4CCOCC4)o3)ccc12	20.6	52.9	43.6
Cc1cc(C(=O)Nc2ccc3c(c2)CCN3C2CCN(Cc3ccc(F)cc3Cl)C2)no1 (stereo not given)	4.11	3.71	3.86
CN(C)c1cccc2c1nc(-c1ccc3c(c1)CCO3)n2CCNCc1ccccc1	11.7	8.56	5.57
CC1CN(S(=O)(=O)c2ccc(NC(=O)c3cc(-c4ccccc4O)n[nH]3)cc2)CC(C)O1 (stereo not given)	4.88	5.64	4.67
O=C(N[C@@H](Cc1cc(F)cc(F)c1)[C@H](O)CNCc1cccc(C(F)(F)F)c1)c1cc(C2CCCC2)cc(N2CCCC2=O)c1	1.51	1.51	1.95
COc1cc(CCNc2nc(NCc3cccc4ccccc34)nc(N3CCC(N)CC3)n2)ccc1O	5.69	4.98	2.74
CC(C)CN(Cc1c(O)ccc2[nH]c(-c3ccc(F)cc3F)nc12)CC(C)C	11.1	10.8	5.69
O=C(NCCc1ccccc1)N(Cc1ccccc1-c1ccc(CNC2CCCC2)cc1)C1CCN(Cc2ccccc2)CC1	7.74	7.15	5.58
Cc1cc(C(=O)CN2C(=O)NC3(CCCc4ccccc43)C2=O)c(C)n1Cc1ccco1 (stereo not given)	1.28	0.08	-1.89
Cc1noc(C)c1-c1cccc(CNCc2cccc(-c3ccc(-c4nc5cc(C(F)(F)F)ccc5[nH]4)s3)c2)c1	0.65	7.93	5.87
Cc1cc(N2CCCCC2)nc2ccc(NC(=O)c3cccc([N+](=O)[O-])c3)cc12	4.97	4.4	6.58
O=C(Nc1ccc(Cl)c(Cl)c1)Nc1ccc2nccc(N3CCNCC3)c2c1	-0.16	0.06	0.13
CC(C)N(CCOc1ccc2c(c1)N(C(=O)Nc1ccc(Cl)c(Cl)c1)CC2)C(C)C	-0.91	0.27	-4.18
COc1ccc(F)cc1-c1ccccc1CNC(=O)CN(C)S(=O)(=O)c1cc(C)cc(Cl)c1C	1.17	1.94	0.93
CC(C)(CNCc1ccc(C(F)(F)F)cc1)c1nc(-c2ccc(Cl)c(O)c2)c(-c2ccncc2)[nH]1	0.52	-0.09	0.02
O=C(c1cccc(-c2ccc(-c3nc4cc(C(F)(F)F)ccc4[nH]3)cc2)c1)N1CCCCC1CN1CCC(O)C1 (stereo not given)	0.99	1.44	2.26
